Measured values taken from PubChem BioAssay (NCATS).
Records with an inconclusive call do not appear. Entries that show only a call come without a potency. The source made the active and inactive calls. Calls come from the whole dose curve; as a rule, active = well fitted curve in the direction sought with a large enough effect; inconclusive = small, poorly fitted or top-dose-only effect, or another doubt; inactive = no such curve, though single readings can be large; an effect the other way counts as inactive or inconclusive.

Tests used:
[1] = target: ATP-dependent 6-phosphofructokinase (Trypanosoma brucei brucei) (UniProt O15648); experiment: qHTS Assay to Find Inhibitors of T. brucei phosphofructokinase: hit validation (AID 492961)
How it was run: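 Luminescence from ADP-Glo reports ADP generated as T. brucei PFK (1.25 nM) phosphorylates 0.5 mM fructose-6-phosphate using 0.1 mM ATP. Reactions ran 45 min at room temperature, pH 8.0.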

AA1029 = experiment: qHTS profiling for inhibitors of Plasmodium falciparum proliferation (AID 504749); note: nearly all actives have a fitted effect of over 60% in size; note: potency is the fitted concentration of half-maximal effect; conditions: P. falciparum in erythrocytes, SYBR Green DNA, 72 h; series mostly up to 12.8 µM
How it was run: (§1)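 Readout was DNA-dye fluorescence from lysed cultures, ex 485/em 535 nm. Parasitized red cells had grown 72 h with compound; data scaled between 0.29 uM artemisinin and DMSO wells and corrected using vehicle-only plates.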

CP185 = experiment: as above; conditions: P. falciparum in erythrocytes, SYBR Green DNA, 72 h; series mostly up to 12.8 µM
How it was run: as §1

CP194 = experiment: as above; conditions: P. falciparum in erythrocytes, SYBR Green DNA, 72 h; series mostly up to 12.8 µM
How it was run: as §1

CP201 = experiment: as above; conditions: P. falciparum in erythrocytes, SYBR Green DNA, 72 h; series mostly up to 12.8 µM
How it was run: as §1

CP203 = experiment: as above; conditions: P. falciparum in erythrocytes, SYBR Green DNA, 72 h; series mostly up to 12.8 µM
How it was run: as §1

CP211 = experiment: as above; conditions: P. falciparum in erythrocytes, SYBR Green DNA, 72 h; series mostly up to 12.8 µM
How it was run: as §1

CP252 = experiment: as above; conditions: P. falciparum in erythrocytes, SYBR Green DNA, 72 h; series mostly up to 12.8 µM
How it was run: as §1

CP265 = experiment: as above; conditions: P. falciparum in erythrocytes, SYBR Green DNA, 72 h; series mostly up to 12.8 µM
How it was run: as §1

CP268 = experiment: as above; conditions: P. falciparum in erythrocytes, SYBR Green DNA, 72 h; series mostly up to 12.8 µM
How it was run: as §1

CP286 = experiment: as above; conditions: P. falciparum in erythrocytes, SYBR Green DNA, 72 h; series mostly up to 12.8 µM
How it was run: as §1

CP291 = experiment: as above; conditions: P. falciparum in erythrocytes, SYBR Green DNA, 72 h; series mostly up to 12.8 µM
How it was run: as §1

CP305 = experiment: as above; conditions: P. falciparum in erythrocytes, SYBR Green DNA, 72 h; series mostly up to 12.8 µM
How it was run: as §1

CP325 = experiment: as above; conditions: P. falciparum in erythrocytes, SYBR Green DNA, 72 h; series mostly up to 12.8 µM
How it was run: as §1

CP329 = experiment: as above; conditions: P. falciparum in erythrocytes, SYBR Green DNA, 72 h; series mostly up to 12.8 µM
How it was run: as §1

DFO2036 = experiment: as above; conditions: P. falciparum in erythrocytes, SYBR Green DNA, 72 h; series mostly up to 12.8 µM
How it was run: as §1

DIV14 = experiment: as above; conditions: P. falciparum in erythrocytes, SYBR Green DNA, 72 h; series mostly up to 12.8 µM
How it was run: as §1

DIV17 = experiment: as above; conditions: P. falciparum in erythrocytes, SYBR Green DNA, 72 h; series mostly up to 12.8 µM
How it was run: as §1

ECU = experiment: as above; conditions: P. falciparum in erythrocytes, SYBR Green DNA, 72 h; series mostly up to 12.8 µM
How it was run: as §1

HB3 = experiment: as above; conditions: P. falciparum in erythrocytes, SYBR Green DNA, 72 h; series mostly up to 12.8 µM
How it was run: as §1

Sequence of ATP-dependent 6-phosphofructokinase (Trypanosoma brucei brucei) (O15648 whole entry, looked up): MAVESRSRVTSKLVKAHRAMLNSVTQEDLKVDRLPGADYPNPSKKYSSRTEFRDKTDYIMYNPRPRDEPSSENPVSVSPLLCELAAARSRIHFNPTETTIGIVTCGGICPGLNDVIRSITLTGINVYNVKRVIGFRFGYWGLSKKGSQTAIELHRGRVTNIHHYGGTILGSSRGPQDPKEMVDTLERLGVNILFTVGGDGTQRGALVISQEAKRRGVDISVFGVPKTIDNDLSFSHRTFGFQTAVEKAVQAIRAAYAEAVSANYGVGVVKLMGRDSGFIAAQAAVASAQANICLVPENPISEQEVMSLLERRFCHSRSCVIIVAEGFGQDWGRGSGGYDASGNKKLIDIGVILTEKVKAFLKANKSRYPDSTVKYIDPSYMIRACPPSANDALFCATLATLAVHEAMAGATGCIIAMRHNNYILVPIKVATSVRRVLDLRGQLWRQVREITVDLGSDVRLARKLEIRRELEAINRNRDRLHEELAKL

SMILES | outcome [1] | Potency (AA1029) | Potency (CP185) | Potency (CP194) | Potency (CP201) | Potency (CP203) | Potency (CP211) | Potency (CP252) | Potency (CP265) | Potency (CP268) | Potency (CP286) | Potency (CP291) | Potency (CP305) | Potency (CP325) | Potency (CP329) | Potency (DFO2036) | Potency (DIV14) | Potency (DIV17) | Potency (ECU) | Potency (HB3)
CC(=O)O[C@]1(C(C)=O)CC[C@@H]2[C@@H]3C=C(C)C4=CC(=O)CC[C@@]4(C)[C@H]3CC[C@]21C | inactive | inactive | inactive | inactive | inactive | inactive | inactive | inactive | inactive | inactive | inactive | inactive | inactive | inactive | inactive | inactive | inactive | inactive | inactive | inactive
CO[C@H]1[C@@H](OC(N)=O)[C@H](O)[C@@H](Oc2ccc3c(O)c(NC(=O)c4ccc(O)c(CC=C(C)C)c4)c(=O)oc3c2C)OC1(C)C | inactive | inactive | inactive | inactive | inactive | inactive | inactive | inactive | inactive | inactive | inactive | inactive | inactive | inactive | inactive | inactive | inactive | inactive | inactive | inactive
CC(C)(C)NC[C@H](O)COc1cccc2c1CCC(=O)N2 | – | inactive | inactive | inactive | inactive | inactive | inactive | inactive | inactive | inactive | inactive | inactive | inactive | inactive | inactive | inactive | inactive | inactive | inactive | inactive
CCOC(=O)[C@H](CCc1ccccc1)N[C@@H](C)C(=O)N1[C@H](C(=O)O)C[C@H]2CCC[C@@H]21 | – | inactive | inactive | inactive | inactive | inactive | inactive | inactive | inactive | inactive | inactive | inactive | inactive | inactive | – | inactive | inactive | inactive | inactive | inactive
C=CCN1C(=CCO)[C@H]2C[C@H]3[C@@H]1CC[C@@]31c3ccccc3N3C=C4[C@@H]5N(/C=C/2[C@H]31)c1ccccc1[C@]51CC[C@H]2[C@H]1C[C@@H]4/C(=C/CO)N2CC=C | inactive | inactive | inactive | inactive | inactive | inactive | inactive | inactive | inactive | inactive | inactive | inactive | inactive | inactive | inactive | inactive | inactive | inactive | inactive | inactive
C[C@@]12CC[C@H]3[C@@H](CCC4=CC(=O)CC[C@]43C)[C@H]1CC[C@H]2C(=O)CO | inactive | inactive | inactive | inactive | inactive | – | inactive | inactive | inactive | inactive | inactive | inactive | inactive | inactive | inactive | inactive | – | inactive | – | inactive
COc1cc2nc(N3CCN(C(=O)[C@@H]4CCCO4)CC3)nc(N)c2cc1OC | inactive | inactive | inactive | inactive | inactive | inactive | inactive | inactive | inactive | inactive | inactive | inactive | inactive | inactive | inactive | inactive | inactive | inactive | inactive | inactive
NC(=O)N[C@H]1NC(=O)NC1=O | inactive | inactive | inactive | inactive | inactive | inactive | inactive | inactive | inactive | inactive | inactive | inactive | inactive | inactive | inactive | – | inactive | inactive | inactive | inactive
NS(=O)(=O)c1cc2c(cc1Cl)N[C@@H](CC1CCCC1)NS2(=O)=O | inactive | inactive | inactive | inactive | inactive | inactive | inactive | inactive | inactive | inactive | inactive | inactive | inactive | inactive | inactive | inactive | inactive | inactive | inactive | inactive
C#C[C@@]1(O)CC[C@@H]2[C@@H]3CCC4=C(CCC(=O)C4)[C@H]3CC[C@]21C | inactive | – | – | – | – | – | – | – | – | – | – | – | – | – | – | – | – | – | – | –
COc1cc(N)c(Cl)cc1C(=O)N[C@H]1CCN(CCCOc2ccc(F)cc2)C[C@H]1OC | inactive | – | – | – | – | inactive | – | – | 3.98 µM (active) | inactive | 3.55 µM (active) | – | – | – | – | – | – | – | – | –
C=CCOc1ccccc1OC[C@H](O)CNC(C)C | – | inactive | inactive | inactive | inactive | inactive | inactive | inactive | inactive | inactive | inactive | inactive | inactive | inactive | inactive | inactive | inactive | inactive | inactive | inactive
COC(=O)C1=C(C)NC(C)=C(C(=O)OC(C)C)[C@H]1c1cccc2nonc12 | inactive | – | inactive | – | – | – | – | – | inactive | – | – | – | – | – | – | inactive | – | – | – | –
CC(=O)OCC(=O)[C@@]1(O)CC[C@@H]2[C@H]3CCC4=CC(=O)C=C[C@]4(C)[C@]3(F)[C@@H](O)C[C@@]21C | inactive | inactive | inactive | inactive | inactive | inactive | inactive | inactive | inactive | inactive | inactive | inactive | inactive | inactive | inactive | inactive | inactive | inactive | inactive | inactive
CC[N+](CC)(CC)CC[C@](O)(c1ccccc1)C1CCCCC1 | inactive | inactive | inactive | inactive | inactive | inactive | inactive | inactive | inactive | inactive | – | – | inactive | inactive | inactive | inactive | – | inactive | inactive | –
O=C1O[C@H](CN2CCOCC2)CN1/N=C\c1ccc([N+](=O)[O-])o1 | – | – | – | inactive | inactive | inactive | inactive | inactive | – | inactive | – | inactive | inactive | inactive | inactive | – | inactive | inactive | – | –
O=C(Nc1ccccc1)OC[C@H](CN1CCCCC1)OC(=O)Nc1ccccc1 | inactive | inactive | inactive | inactive | inactive | inactive | inactive | inactive | inactive | inactive | inactive | inactive | inactive | inactive | inactive | inactive | inactive | inactive | inactive | inactive
CS(=O)(=O)c1ccc([C@H](O)[C@H](CO)NC(=O)C(Cl)Cl)cc1 | inactive | – | – | – | – | – | – | – | inactive | – | – | – | – | – | – | – | inactive | inactive | – | inactive
CC(=O)[C@@]1(O)CC[C@H]2[C@H]3C[C@@H](C)C4=CC(=O)C=C[C@]4(C)[C@@]3(F)[C@@H](O)C[C@]21C | inactive | inactive | inactive | inactive | inactive | inactive | inactive | inactive | inactive | inactive | inactive | inactive | inactive | inactive | inactive | inactive | inactive | inactive | inactive | inactive
CN1C(=O)C[C@H](c2ccccc2)C1=O | inactive | inactive | – | inactive | inactive | inactive | inactive | inactive | – | inactive | inactive | inactive | inactive | inactive | inactive | inactive | inactive | inactive | inactive | inactive
CC1(C)O[C@@H]2C[C@H]3[C@H]4C[C@H](F)C5=CC(=O)CC[C@]5(C)[C@@H]4[C@H](O)C[C@]3(C)[C@]2(C(=O)CO)O1 | inactive | inactive | inactive | inactive | inactive | inactive | inactive | inactive | inactive | inactive | inactive | inactive | inactive | inactive | inactive | inactive | inactive | inactive | inactive | inactive
O=C(NC[C@@H](O)CO)c1c(I)c(C(=O)NC[C@@H](O)CO)c(I)c(N(CCO)C(=O)CO)c1I | inactive | inactive | inactive | inactive | inactive | inactive | inactive | inactive | inactive | inactive | inactive | inactive | inactive | inactive | inactive | inactive | inactive | inactive | inactive | inactive
CC(=O)[C@@H]1CC[C@@H]2[C@@H]3C[C@H](C)C4=CC(=O)CC[C@@]4(C)[C@H]3[C@H](O)C[C@]21C | inactive | inactive | inactive | inactive | inactive | inactive | inactive | inactive | inactive | inactive | inactive | inactive | inactive | inactive | inactive | inactive | inactive | inactive | inactive | inactive
C[C@H](Oc1ccccc1)C(=O)N[C@@H]1C(=O)N2[C@@H]1SC(C)(C)[C@@H]2C(=O)O | inactive | inactive | inactive | inactive | inactive | inactive | inactive | inactive | inactive | inactive | inactive | inactive | inactive | inactive | inactive | inactive | inactive | inactive | inactive | inactive
